The chains are these.
T1: RBFOX1 RRM RbFoxmut (Fox-RRM*) (Homo sapiens, UniProt Q9NWB1 109-208, R118D;E147R;N151S;E152T)
T1 sequence: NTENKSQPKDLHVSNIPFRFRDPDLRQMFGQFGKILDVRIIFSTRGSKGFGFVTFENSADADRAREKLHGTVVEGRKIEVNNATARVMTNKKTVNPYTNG

B1: CUCACAU (DNA:RNA)
RNA: GGGAGACCGGAAUUCAGAUUGUCCCUCACAUUUAAAUCCCGUCGUAGCCACCA
DNA 1: CAATCTGAATTCCGGTCTCCC
DNA 2: TGGTGGCTACGACGGGATT
B2: AUGCAGC (DNA:RNA)
RNA: B1 RNA with C25A, C27G, A28C, C29A, A30G, U31C
DNA 1: CAATCTGAATTCCGGTCTCCC
DNA 2: TGGTGGCTACGACGGGATT
B3: AGUCCCU (DNA:RNA)
RNA: B1 RNA with C25A, U26G, C27U, A28C, A30C
DNA 1: CAATCTGAATTCCGGTCTCCC
DNA 2: TGGTGGCTACGACGGGATT
B4: GAAGUCC (DNA:RNA)
RNA: GGGAGACCGGAAUUCAGAUUGUCCGAAGUCCUUAAAUCCCGUCGUAGCCACCA
DNA 1: CAATCTGAATTCCGGTCTCCC
DNA 2: TGGTGGCTACGACGGGATT
B5: UGCCAGA (DNA:RNA)
RNA: B1 RNA with C25U, U26G, A28C, C29A, A30G, U31A
DNA 1: CAATCTGAATTCCGGTCTCCC
DNA 2: TGGTGGCTACGACGGGATT
B6: UCCUUGG (DNA:RNA)
RNA: B1 RNA with C25U, U26C, A28U, C29U, A30G, U31G
DNA 1: CAATCTGAATTCCGGTCTCCC
DNA 2: TGGTGGCTACGACGGGATT
B7: UUGGUUG (DNA:RNA)
RNA: B4 RNA with G25U, A26U, A27G, C30U, C31G
DNA 1: CAATCTGAATTCCGGTCTCCC
DNA 2: TGGTGGCTACGACGGGATT
B8: UUGUUGG (DNA:RNA)
RNA: B1 RNA with C25U, C27G, A28U, C29U, A30G, U31G
DNA 1: CAATCTGAATTCCGGTCTCCC
DNA 2: TGGTGGCTACGACGGGATT
B9: GUGGUGG (DNA:RNA)
RNA: B4 RNA with A26U, A27G, C30G, C31G
DNA 1: CAATCTGAATTCCGGTCTCCC
DNA 2: TGGTGGCTACGACGGGATT
B10: GUCGUGG (DNA:RNA)
RNA: B4 RNA with A26U, A27C, C30G, C31G
DNA 1: CAATCTGAATTCCGGTCTCCC
DNA 2: TGGTGGCTACGACGGGATT
B11: GUGGUUG (DNA:RNA)
RNA: B4 RNA with A26U, A27G, C30U, C31G
DNA 1: CAATCTGAATTCCGGTCTCCC
DNA 2: TGGTGGCTACGACGGGATT

Positions count from the first letter of the chain named. Over roughly 16,000 sequences, “ka relative to ugcaugu” has its median near 0.096; the highest 2% begin near 0.35. Many of the other results were omitted from the sample, so the highest values are more common in it than they were.

For this assay, the target named is T1, RBFOX1 RRM RbFoxmut (Fox-RRM*). Briefly: EMSA; HiTS-Eq, 1 nM pool, 10 min; buffer printed only for the single-RNA assays: 10 mM Tris pH 7.5, 150 mM NaCl, 3.4 mM EDTA, 0.001% NP-40, 30 C. Conditions: tags: His6 N-terminal (pET28a); label: 5' 32P. The essentials: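 Relative association constants, normalised to the cognate motif, were derived by comparing read counts of each RNA species with those of the control reaction. The RNA sequenced was the free fraction, separated by 8% native PAGE after a 10 min equilibration in 50 µL of 1 nM 5′-radiolabelled RNA (7 randomized nucleotides) with increasing concentrations of purified wild-type or mutant RbFox RRM.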
With B1, the binding signal was 0.0911 KA relative to UGCAUGU.

With B2, the binding signal was 0.106 KA relative to UGCAUGU.

With B3, the binding signal is 0.0659 KA relative to UGCAUGU.

Take B4: the binding signal is 0.0491 KA relative to UGCAUGU.

Regarding B5, the binding signal was 0.116 KA relative to UGCAUGU.

As for B6, the binding signal is 0.0776 KA relative to UGCAUGU.

Regarding B7, the binding signal is 0.65 KA relative to UGCAUGU.

On to B8, for which the binding signal is 0.117 KA relative to UGCAUGU.

Take B9: the binding signal was 0.15 KA relative to UGCAUGU.

On to B10, for which the binding signal is 0.112 KA relative to UGCAUGU.

For B11, the binding signal is 0.737 KA relative to UGCAUGU.

These data come from PMC9911399, “Two distinct binding modes provide the RNA-binding protein RbFox with extraordinary sequence specificity”.
